Source: PubChem BioAssay
Shown are actives, neighbours in structure and some others; about 11% of the full set was active somewhere.
PNC inhibitor: inhibitors of perinucleolar compartment assembly. PC3M PTB-GFP, PNC prevalence imaging, 16 h; active compounds read low. activity change (PNC), negative = inhibition, % at 10 µM. 140,000 tested, 3.1% active. AID 2417;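 active = readout at or below -70, meaning at least 70% loss of cells showing the perinucleolar compartment, a nuclear body marking cancer cells; inconclusive = readout between -30 and a set limit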
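Compounds are pinned in duplicate onto adhered PC3M cells stably expressing GFP-tagged PTB and incubated 16 h at 37 C. Cells are then fixed, nuclei stained with Hoechst, and PNC-positive cells counted.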
IMPase cell inh: membrane-permeable compound that blocks inositol monophosphatase | P97697 | CHO-M1 cells, IP1 accumulation, HTRF TR-FRET ratio | inhibition (IP1 accumulation), % at 46.1 µM | 120,000 tested, under 10 active; active = well fitted curve in the direction sought with a large enough effect in the signal ratio, not every such curve was filed as active; inconclusive = small, poorly fitted or top-dose-only effect, or a change in a side signal; inactive = no such curve, though single readings can be large or run the other way; the % refers to the signal ratio;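 note: cells stimulated with carbachol in lithium chloride buffer; higher means more IMPase inhibition seen as more IP1 and lower FRET ratio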
Target sequence (P97697 whole entry, looked up): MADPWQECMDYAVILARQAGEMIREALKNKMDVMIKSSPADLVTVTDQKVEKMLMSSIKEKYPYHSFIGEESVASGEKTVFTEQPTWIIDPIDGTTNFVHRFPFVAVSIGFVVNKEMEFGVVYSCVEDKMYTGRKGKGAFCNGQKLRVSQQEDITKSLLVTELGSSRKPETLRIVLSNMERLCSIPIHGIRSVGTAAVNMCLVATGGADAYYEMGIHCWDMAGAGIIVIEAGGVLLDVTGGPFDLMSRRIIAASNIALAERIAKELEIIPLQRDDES
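Measured: the HTRF emission ratio (665/620 nm) plus the 620 nm donor channel, each fitted to the Hill equation to give AC50. Cells were CHO-M1 given compounds up to 46 uM and a 30 min carbachol stimulation at 37C.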
NPSR antagonist: blocks cAMP signaling of the human neuropeptide S receptor; CHO-NPSR cells, cAMP TR-FRET, antagonist mode; Q6W5P4; AID 1461; 220,000 tested, 1% active; Potency, µM (highest dose often 38.3 µM), usual class: inhibitors; note: nearly all actives have a fitted effect of over 50% in size
Target sequence (Q6W5P4 whole entry, looked up): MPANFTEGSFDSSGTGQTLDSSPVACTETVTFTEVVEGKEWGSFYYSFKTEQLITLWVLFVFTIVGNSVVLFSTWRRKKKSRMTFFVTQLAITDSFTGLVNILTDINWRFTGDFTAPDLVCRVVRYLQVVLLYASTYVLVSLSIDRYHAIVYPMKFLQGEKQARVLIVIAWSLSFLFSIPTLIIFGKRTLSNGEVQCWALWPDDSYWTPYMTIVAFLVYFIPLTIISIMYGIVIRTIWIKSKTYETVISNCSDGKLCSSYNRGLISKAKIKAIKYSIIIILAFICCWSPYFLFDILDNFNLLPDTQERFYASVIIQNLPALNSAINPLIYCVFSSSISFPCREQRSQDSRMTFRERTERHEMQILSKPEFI
HPGD block: inhibitors of human 15-hydroxyprostaglandin dehydrogenase (HPGD). P15428. purified HPGD, NADH fluorescence kinetic, PGE2 substrate. Potency, µM, usual class: inhibitors. 150,000 tested, 4.3% active; active = well fitted inhibition curve with a large enough effect, not every such curve was filed as active; inconclusive = small, poorly fitted or top-dose-only effect, or another doubt; inactive = no such curve, though single readings can be large or run the other way
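20 nM HPGD preincubated 15 min at room temperature with compound in 50 mM Tris-HCl pH 8, 0.01% Tween 20. Started with 1 mM NAD+ and 30 uM prostaglandin E2; NADH fluorescence (360/450 nm) read 5 times over 30-s intervals, last minus first.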
IMPase Li cell: membrane-permeable IMPase blocker, potentiated with lithium; 210,000 tested, 0.35% active; Potency, µM (highest dose often 59.4 µM), hits mostly inhibitors; CHO-M1 cells, IP1 TR-FRET (IP-One), carbachol + lithium;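 note: IP1 builds up when IMPase is blocked and the TR-FRET signal falls; nearly all actives have a fitted effect of over 50% in size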
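Lithium-sensitised IP1 accumulation assay; M1-expressing CHO cells treated 30 min at 37C with compound. Competitive antibody detection by time-resolved FRET followed a 10 min room-temperature lysis step.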
ALDH1A1 inh: blocks purified human ALDH1A1 activity. Purified ALDH1A1, NADH fluorescence, propionaldehyde substrate. Potency, µM (series often up to 75.3 µM), usual class: inhibitors. 220,000 tested, 7.3% active. AID 1030; active = well fitted inhibition curve with a large enough effect, not every such curve was filed as active; inconclusive = small, poorly fitted or top-dose-only effect, or another doubt; inactive = no such curve, though single readings can be large or run the other way
Numbers stand for hits; 0 = inactive; ? = inconclusive; - = no result shown; [ ] = remark or other dose. Unless noted, calls come from the whole dose curve; as a rule, active = well fitted curve in the direction sought with a large enough effect; inconclusive = small, poorly fitted or top-dose-only effect, or another doubt; inactive = no such curve, though single readings can be large; an effect the other way counts as inactive or inconclusive.

SMILES	PNC inhibitor	IMPase cell inh	NPSR antagonist	HPGD block	IMPase Li cell	ALDH1A1 inh
Cc1ccc(/C=C2/C(=O)ON=C2c2ccccc2)o1	-	-	?	-	-	0
COc1ccc(C)cc1NC(=O)CN1CCN(S(=O)(=O)c2ccc(Br)cc2)CC1	0	0	0	0	0	0.159µM
Cc1c(C(=O)Nc2ccccc2)cn2c(nc3ccccc32)c1C#N	-80.1	-	0	0	0	?
COc1ccc(NC(=O)Nc2ccc(Br)cn2)cc1	-	-	0	-	0	0
Oc1oc(-c2ccc(Br)cc2)nc1C=Nc1ccc(Br)cn1	-	-	0	-	0	0
Cc1cc(C)cc(NC(=S)NCC2CCCO2)c1 (configuration not stated)	?	0	0	14µM	0	0
O=C(CCCSc1ccccc1)Nc1nc(-c2ccccn2)cs1	0	0	0	?	0	?
O=C(Cc1n[nH]c(=O)[nH]c1=O)N/N=C/c1cccc(Cl)c1	-	-	0	-	-	0
COc1cc([C@H]2[C@@H]3CCCC[C@]3(O)CCN2CC(=O)Nc2ccc(C)cc2)ccc1O	-100.0	0	0	0	0	0
Cc1ccc(C2C3=C(CC(C)(C)CC3=O)NC3=C2C(=O)c2ccccc23)cc1 (configuration not stated)	0	-	0	0	0	0
Cc1cccc(N(C(=O)Cn2nnc(-c3ccccc3F)n2)C(C(=O)NC(C)(C)C)c2ccncc2)c1 (configuration not stated)	-	-	0	-	0	0
CCCOc1ccc(CSc2nnc(CCC)n2N)cc1	0	0	0	0	0	0
CCOC(=O)c1nn(-c2cccc(Cl)c2)c(C)c1C(C)=O	0	0	0	0	0	?
CNc1nc(-c2ccc3c(c2)CCN3C(=O)c2ccccc2F)c(C)s1	-	-	0	-	0	11.2µM
COC(=O)c1cc(OC)c(OC)cc1N=CC1=C(O)CC(C)(C)CC1=O	0	0	0	?	0	1µM
COc1ccc(CNC(=O)CN(c2ccc(OC)cc2)S(=O)(=O)c2c(C)nn(C)c2C)cc1	0	-	0	0	0	0
O=C(C1=C(O)C(=O)N(CC2CCCO2)C1c1cccnc1)c1ccco1 (configuration not stated)	0	?	?	0	13µM	0
C=CCOC(=O)C1=C(C)NC(SCC(=O)Nc2nccs2)=C(C#N)C1c1ccc(Cl)cc1 (configuration not stated)	0	0	?	0	0	?
COc1cccc(C2=NOC(C(=O)N3CCN(c4ccccc4)CC3)C2)c1OC (configuration not stated)	0	0	0	0	0	?
N#C/C(=C\c1ccc[nH]1)S(=O)(=O)c1ccccc1	0	0	0	4.5µM	0	0
O=C(c1cc2ncc(Br)cn2n1)N1CCOCC1	0	0	0	22µM	0	0
Cc1nc(-n2[nH]c3c(c2=O)CCCC3)[nH]c(=O)c1Cc1ccccc1	0	0	7.9µM	0	0	?
COC(=O)c1ccccc1NC(=O)Cn1c(-c2nonc2N)nc2ccccc21	-97.7	0	0	0	0	0
O=C(CSc1nnc(CNc2ccc(Cl)cc2)n1Cc1ccccc1)NCc1ccco1	0	0	0	0	0	?
COC(=O)CN1C(=O)C(O)(CC(=O)c2ccc(F)cc2)c2ccccc21 (configuration not stated)	-	0	-	-	-	-
SMILES	PNC inhibitor	IMPase cell inh	NPSR antagonist	HPGD block	IMPase Li cell	ALDH1A1 inh
C=CCS(=O)(=O)c1nc2ccccc2s1	0	0	0	0	0	0.79µM
Cc1cccc(C)c1NC(=O)C(C)c1ccc(-c2ccccc2)c(F)c1 (configuration not stated)	0	0	?	0	0	0
Cc1c(Cl)cnc(NC(=O)COC(=O)c2ccc([N+](=O)[O-])s2)c1Cl	?	0	0	?	0	11µM
CC1(C)CC(=O)C=C(N2CCN(C3=CC(=O)CC(C)(C)C3)CC2)C1	?	0	0	0	0	20µM
COc1cc(C2SCCS2)cc(Br)c1Oc1ncccc1[N+](=O)[O-]	-	-	0	-	-	?
Cc1cc(C)cc(NS(=O)(=O)c2ccc3oc(=O)ccc3c2)c1	0	0	0	0	0	0
CCOC(=O)/C(C#N)=C/c1ccc(SC)cc1	-	-	0	-	0	17.8µM
CC(Sc1n[nH]c(N)n1)c1nc2scc(-c3cccs3)c2c(=O)[nH]1 (configuration not stated)	0	0	0	0	0	?
COc1ccc(C2=CC(=O)CC(c3ccccc3)C2)cc1 (configuration not stated)	-	-	0	-	0	?
O=C(Nc1ccc2c(c1)OCO2)C1CCN(C(=O)CSc2ncnc3ccccc23)CC1	0	0	0	0	0	?
CCn1c2ccc(C)cc2c2nnc(NN)nc21	0	-	0	0	0	25µM
Cc1ccc(CN2C(=O)CCC2C(=O)NCCN(CC(C)C)CC(C)C)cc1 (configuration not stated)	0	0	0	0	0	22.4µM
COc1ccc(-c2cnc(SCC(=O)Nc3cc(C)on3)n2Cc2ccco2)cc1	0	0	0	0	0	0
Cc1ccc(N=Cc2sc(O)c3ccccc23)c(C)c1	0	0[1.84 µM]	0	0	0	13µM
Cc1[nH]c2ccccc2c1/C=N/Nc1ccccc1[N+](=O)[O-]	-	-	10µM	-	0	0
O=C1CSc2ccccc2N1Cc1ccccc1F	?	0	0	0	0	22µM
Clc1ccccc1-c1nnc2sc(-c3cccs3)nn12	0	0	0	28.2µM	0	14.1µM
O=C(COC(=O)Cc1ccc(Cl)cc1Cl)NCCC1=CCCCC1	0	-	0	0	0	?
S=C(Nc1cccc(Cl)c1)Nc1ccccc1Oc1ccccc1	0	0	?	0	0	?
Cc1cc(/C=C2/C(=N)N3C(c4ccccc4)=CSC3=NC2=O)c(C)n1-c1ccccc1	0	0	0	0	0	0
Cc1ccc(S(=O)(=O)C2(C(=O)NC3CCCC3)CC2)cc1	0	0	0	0	0	?
CCCCn1c(/N=C/c2ccccc2NS(=O)(=O)c2ccc(C)cc2)nc2ccccc21	?	0	0	0	0	0
COc1ccccc1N(C)S(=O)(=O)c1ccc(C(=O)NC2=NCCS2)cc1	0	0	0	0	0	0
O=C(CSc1ccc(-c2ccco2)nn1)NCc1ccc(Cl)cc1	0	0	0	0	0	7.1µM
COC(=O)C/C=C\[C@@H](C)[C@H]1C=C[C@H](O)[C@@H](CO)O1	-	-	-	-	-	0[13.5 µM]
COc1ccc(-c2noc(CCC(=O)NCC3CCN(Cc4cccc(C)c4)CC3)n2)cc1	?	0	0	0	0	0
CC(C)C1Nc2ccc(S(N)(=O)=O)cc2C2C=CCC21 (configuration not stated)	?	0	0	0	0	20µM
COc1ccccc1NC(=O)COC(=O)Cc1cccs1	-	-	0	-	0	0
